Source: PubChem BioAssay (NCI)
This is part of a sample that, as a whole, favours compounds with a hit. Of some 79,000 tested, about 15% had one in any assay. Rule as the data show it: active = growth inhibition above about 70%; inactive = the rest.

Tests used:
[1] = NCI Yeast Anticancer Drug Screen. Data for the rad50 strain (AID 155);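 also: 0% = growth of vehicle-only cultures of the same strain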; conditions: S. cerevisiae rad50 strain growth inhibition; at 50.0 µM; active compounds read high
Outline: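 Yeast carrying a defined DNA repair defect were exposed to test compounds, and growth was compared with vehicle-treated controls to give percent inhibition.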

[2] = NCI Yeast Anticancer Drug Screen. Data for the mec2-1 strain (AID 157); conditions: S. cerevisiae mec2-1 strain, at 50.0 µM, active compounds read high
Outline: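 mec2-1 yeast strain, carrying an alteration in DNA damage repair or cell cycle control, was exposed to compounds; growth inhibition was measured relative to vehicle-treated controls.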

[3] = NCI Yeast Anticancer Drug Screen. Data for the sgs1 mgt1 strain (AID 161);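 also: 0% = growth of cultures given vehicle only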; conditions: S. cerevisiae sgs1 mgt1 strain, at 50.0 µM, active compounds read high
Outline: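 This yeast growth screen uses a strain with defined DNA-repair lesions; compound-treated growth is compared with vehicle-treated growth.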

[4] = NCI Yeast Anticancer Drug Screen. Data for the cln2 rad14 strain (AID 165);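 also: 0% = growth equal to vehicle treated cultures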; conditions: S. cerevisiae cln2 rad14 strain, at 50.0 µM, active compounds read high
Outline: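 Yeast carrying cln2 and rad14 alterations (cell cycle control and DNA damage repair) were exposed to compounds. Growth inhibition was measured against vehicle-treated controls.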

[5] = NCI Yeast Anticancer Drug Screen. Data for the bub3 strain (AID 167); conditions: S. cerevisiae bub3 mutant strain, at 50.0 µM, active compounds read high
Outline: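 Compounds were applied to a genetically altered yeast strain carrying a cell-cycle control defect. Growth inhibition was scored against vehicle-treated controls.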

[6] = NCI Yeast Anticancer Drug Screen. Data for the mlh1 rad18 strain (AID 175); conditions: S. cerevisiae mlh1 rad18 strain growth inhibition; at 50.0 µM; active compounds read high
Outline: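 Growth inhibition of the yeast strain was measured after compound exposure and expressed relative to vehicle-treated controls. The strain carries defined defects in DNA damage repair.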

Measured: growth inhibition

CC(C)(C)C1COC(c2ccccc2)(c2ccccc2)C1 (configuration not stated)
inactive: [1] -24.6% | [2] -1.55% | [3] 8.7% | [4] -26.5% | [5] -2.4% | [6] -15.3%

O=C1c2ccccc2OC(Cl)(c2ccccc2)C1Cl (configuration not stated)
inactive: [1] -15.1% | [2] -2.4% | [3] -7.5% | [4] -21.8% | [5] 22.7% | [6] 2%

CCCCCCCCCCCCCCCCCC(=O)c1ccc(OC)c(OC)c1
inactive: [1] -14.8% | [2] -12.8% | [3] -31.1% | [4] -37.5% | [5] -24.4% | [6] -1.25%

N#CC(C#N)=C(O)/C(=C/c1ccccc1[N+](=O)[O-])NC(=O)c1ccccc1
inactive: [1] 2.75% | [2] -5.6% | [3] -3.65% | [4] 23.9% | [5] 1.75% | [6] 40.4%

COc1ccc(C2=C(N)c3cc(OC)ccc3C2=O)cc1
inactive: [1] 41.1% | [2] 12.3% | [3] 33% | [4] -0.3% | [5] 32.1% | [6] -24.8%

CC(=O)Oc1cc(Oc2c(OC(C)=O)cc(Oc3c(OC(C)=O)cc(OC(C)=O)c(OC(C)=O)c3OC(C)=O)cc2OC(C)=O)cc(OC(C)=O)c1OC(C)=O
inactive: [1] 6.15% | [2] 3.1% | [3] 13.2% | [4] 4.5% | [5] 15.4% | [6] 10.4%

CN=C1SC(C)(C)NN1C
inactive: [1] 9.2% | [2] 1.85% | [3] 4.35% | [4] -32% | [5] -6.4% | [6] 12.8%

O=C1OC2CC3CC2C1C3C(=O)N1CCCCC1 (configuration not stated)
inactive: [1] 11.5% | [2] -1.6% | [3] -8.15% | [4] -33% | [5] -9.65% | [6] -5.4%

O=C1c2ccccc2C(=O)C2CC(c3ccccc3)=CCC12 (configuration not stated)
inactive: [1] 10.6% | [2] 10.1% | [3] -5.8% | [4] -35.6% | [5] 52.9% | [6] 0.9%

Cc1cc(C)c2c(=O)cc(-c3cccc(F)c3)[nH]c2n1
inactive: [1] 1.35% | [2] -0.65% | [3] -28.2% | [4] 3.8% | [5] -1.3% | [6] -26.1%

CC1=C(C(=O)OC2CC3CCC2(C)C3(C)C)C2Nc3ccccc3N(C)C2O1 (configuration not stated)
inactive: [1] -4.75% | [2] -8.8% | [3] -3.65% | [4] -3.2% | [5] -8.4% | [6] 6.95%

C1CCc2[nH]nc(-c3n[nH]c4c3CCCCC4)c2CC1
inactive: [1] 9.25% | [2] 3.35% | [3] 19.9% | [4] 9.95% | [5] 12.3% | [6] 18.5%

Cc1cccc2c1C1c3ccccc3C(=O)CC1CC2=O (configuration not stated)
inactive: [1] 14.9% | [2] 30% | [3] 22.9% | [4] 25.7% | [5] 11% | [6] 35.2%

CN(CC(C)(C)C(O)c1ccccc1)C(=O)c1ccccc1 (configuration not stated)
inactive: [1] 0.95% | [2] -5.7% | [3] 12.7% | [4] 20.7% | [5] 8.2% | [6] 12.6%

CC1=N/C(=C/c2ccccc2)C(=O)O1
inactive: [1] 7.6% | [2] 0.75% | [3] 11.6% | [4] -26.7% | [5] 12.5% | [6] 10%

CCCCCCCCC(=O)N1CCOCC1
inactive: [1] 17.4% | [2] 7.15% | [3] 18.3% | [4] 16.4% | [5] -0.8% | [6] 8.8%

CC12CCC(/C(=C/N(O)/C=C3\C(=O)C4(C)CCC3C4(C)C)C1=O)C2(C)C
inactive: [1] -17.6% | [2] -11.8% | [3] -30.1% | [4] 1.85% | [5] 6.75% | [6] 0.8%

CC(C)C(NC(=O)c1cnc2ccccc2n1)C(=O)O (configuration not stated)
inactive: [1] -8.15% | [2] -5.5% | [3] 0.4% | [4] -51.7% | [5] 6.35% | [6] 7.75%

NC(=O)C(=CNC(=S)Nc1ccc(S(=O)(=O)Nc2ccccn2)cc1)C(N)=O
inactive: [1] -31.8% | [2] -8.3% | [3] 22.3% | [4] -4.1% | [5] 11.3% | [6] -26.8%

c1ccc2c(OCCSCCCCCCCCCCSCCOc3cccc4ccccc34)cccc2c1
inactive: [1] 18.9% | [2] -5.55% | [3] -2.25% | [4] 7.75% | [5] -3.6% | [6] -9.25%

O=C1C(Cl)N(c2ccccc2[N+](=O)[O-])C1c1c[nH]c2ccccc12 (configuration not stated)
inactive: [1] -13.6% | [2] -22.6% | [3] 3.65% | [4] -19.9% | [5] -26.2% | [6] -31.7%

COc1cccc(NC(=O)/C(CS(=O)(=O)CCC(C(C)=O)C(C)=O)=N\NC(C)(C)C)c1
inactive: [1] 11.7% | [2] 0.7% | [3] -20.8% | [4] -21.9% | [5] 1.3% | [6] 7.1%

O=C(O)c1ccc(Cl)cc1C(=O)c1ccc(Cl)cc1
inactive: [1] 1.25% | [2] 8.75% | [3] -2.55% | [4] -42.9% | [5] -1.7% | [6] -13.1%

C=C(C)C(O)C(O)c1c(OC)ccc2ccc(=O)oc12 (configuration not stated)
inactive: [1] -3.65% | [2] -4.25% | [3] -50.7% | [4] 14.1% | [5] -5.55% | [6] -4.4%

C=C(CO)CC(CC(=C)CCS(=O)(=O)c1ccccc1)S(=O)(=O)c1ccccc1 (configuration not stated)
inactive: [1] 8.55% | [2] 1.75% | [3] -0.9% | [4] 8.85% | [5] 7.35% | [6] -5.75%

C=C(Cl)COC(=O)C(C)O (configuration not stated)
inactive: [1] 3% | [2] -12.2% | [3] -7.55% | [4] 24.4% | [5] -7.4% | [6] 8.95%

O=C(O)c1ccc(Cl)cc1CC(Cl)(Cl)Cl
inactive: [1] 3.55% | [2] 25.5% | [3] 15.1% | [4] 24.5% | [5] 21.1% | [6] 17.1%

O=C[C@@H](CO)O[C@H](C=O)c1c[nH]c(=O)[nH]c1=O
inactive: [1] -24.1% | [2] -13.2% | [3] -23.9% | [4] -10.5% | [5] -36.5% | [6] -54.5%

c1ccc(C2=Nc3ccccc3C(c3ccccc3)=Nc3ccccc32)cc1
inactive: [1] 1.05% | [2] 3.7% | [3] -8.95% | [4] -18.5% | [5] -1.8% | [6] 2.05%

CC(=O)Nc1ncn(C)c1S(N)(=O)=O
inactive: [1] -4.3% | [2] -19.1% | [3] -1.45% | [4] -16.3% | [5] -7.9% | [6] 15.5%

C/C(CC(O)(C(F)(F)F)C(F)(F)F)=N\O
inactive: [1] -29.8% | [2] -51.2% | [3] -20.4% | [4] -15.9% | [5] -19.5% | [6] -5.65%

Clc1ccc(C2=NCCO2)cc1
inactive: [1] -23.8% | [2] -32.1% | [3] -5.75% | [4] -11.8% | [5] 4.85% | [6] -26.3%

CC1C=CC(O)[C@]2(CO)CC3(CCC12)OCCO3 (some centres not stated)
inactive: [1] -13.7% | [2] 3.95% | [3] -13.6% | [4] 17.6% | [5] -12.7% | [6] -16.3%

C=CCNc1ccc(Cl)cc1Cl
inactive: [1] -3.5% | [2] -6.25% | [3] -21.9% | [4] -54.4% | [5] -8.75% | [6] 12.6%

O=C(O)CSc1nc2cc(Cl)c(Cl)cc2[nH]1
inactive: [1] -9.75% | [2] -6.75% | [3] 1.35% | [4] -10.4% | [5] 13.1% | [6] -7.55%

NCCN(Cc1ccccc1)C1CC1
inactive: [1] 5.4% | [2] -33.6% | [3] 9.35% | [4] 15.3% | [5] -16.2% | [6] -1.05%

COc1c(OC)c(C2(O)C(=O)N(C)c3ccccc32)c2c(c1C1(O)C(=O)N(C)c3ccccc31)OCO2 (configuration not stated)
inactive: [1] 4.25% | [2] 1.7% | [3] -14.9% | [4] 1.2% | [5] 3.05% | [6] 22.9%
